Screening results as filed in PubChem BioAssay.
Hits are enriched below; roughly 4% of the tested compounds scored in any of these assays.
GDH-TPI counter-1 = GDH-TPI coupled enzyme inhibition counter-screen | GDH-TPI coupled enzyme counterscreen, NADH absorbance | inhibition, % at 4.8 µM | 360,000 tested, 1.2% active | AID 588335; in the data active = inhibition above about 30%
FBA Mtb inh = inhibits M. tuberculosis FBA enzyme; P9WQA3; purified M. tuberculosis FBA, fluorescence read-out; inhibition, % at 1 µM; 360,000 tested, 2.3% active
Target sequence (P9WQA3 whole entry, looked up): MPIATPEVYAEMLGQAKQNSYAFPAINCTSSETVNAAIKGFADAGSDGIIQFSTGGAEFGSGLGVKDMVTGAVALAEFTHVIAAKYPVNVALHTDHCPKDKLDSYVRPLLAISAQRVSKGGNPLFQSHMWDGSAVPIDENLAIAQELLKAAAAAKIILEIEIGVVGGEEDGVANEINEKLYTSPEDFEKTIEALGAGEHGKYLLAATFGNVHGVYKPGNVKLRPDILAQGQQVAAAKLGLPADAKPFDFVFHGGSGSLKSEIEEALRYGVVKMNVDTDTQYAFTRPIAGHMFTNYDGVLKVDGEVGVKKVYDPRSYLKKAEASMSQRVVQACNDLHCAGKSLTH
Mtb UGM inh = blocks M. tuberculosis UGM enzyme; P9WIQ1; purified UGM, fluorescence polarization probe displacement; inhibition, % at 10 µM; 320,000 tested, 0.06% active; in the data active = inhibition above about 10%, passing the limit was not always enough
Mtb bLac sens = beta-lactam sensitization of Mtb H37Rv | M. tuberculosis H37Rv growth with meropenem, percent inhibition | inhibition, % at 25 µM | 330,000 tested, 0.27% active | AID 434955; call rule not given here;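 also: growth measured after seven days incubation then overnight dye step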
Rv3671c inh = inhibits the M. tuberculosis serine protease Rv3671c; P9WHR9; inhibition, % at 5.96 µM; 320,000 tested, 0.048% active; AID 2606; in the data active = inhibition above about 38%;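 also: extracellular domain of Rv3671c used as enzyme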
RecA splice inh = Mtb RecA intein splicing inhibition. cell-free RecA intein splicing, fluorescence. inhibition, % (test concentration not listed). 290,000 tested, 0.75% active; in the data active = inhibition above about 30%
Mtb FBA inh conf = Mtb FBA inhibition, confirmed; shares compounds with FBA Mtb inh; purified M. tuberculosis FBA, fluorescence read-out; inhibition, % at 1 µM; 5,600 tested, 78% active
GDH-TPI counter-2 = counter-screen for M. tuberculosis FBA inhibitors: GDH-TPI coupled enzyme inhibition. shares compounds with FBA Mtb inh. GDH-TPI coupled enzyme counterscreen, fluorescence. AID 652141. 5,600 tested, 81% active. inhibition, % at 1 µM; in the data active = inhibition above about 10%
Of the large screens only hits and unclear results are named; the others gave an inactive call (follow-up assays come after a bar, where shown). Rule as the data show it, unless noted: active = inhibition above about 27%; inactive = the rest.

COc1ccc(C2CC(c3ccccc3OC(C)=O)=NN2C(=O)/C=C/c2ccccc2)cc1OC (configuration not stated)	none
CCCCC(=O)Nc1ccc(Cl)cn1	none
CCN(CC)c1ccc(C2C(C(=O)OCCOC(C)C)=C(C)NC3=C2C(=O)CCC3)cc1 (configuration not stated)	none
CNC(=O)c1cccn(Cc2ccc(C(F)(F)F)cc2)c1=O	FBA Mtb inh 29 | Mtb FBA inh conf 68 | GDH-TPI counter-2 43
O=C(/C=C/c1ccc(Cl)c(C(F)(F)F)c1)N1CCN(c2ccccn2)CC1	FBA Mtb inh 93 | Mtb FBA inh conf 143 | GDH-TPI counter-2 129
O=C(O)c1cccc(S(=O)(=O)N2CCN(S(=O)(=O)c3ccc4ccccc4c3)CC2)c1	none (no result: Mtb UGM inh, Mtb bLac sens, Rv3671c inh, RecA splice inh)
O=C(CN(C(=O)CCC(=O)Nc1nccs1)c1cccc(F)c1)NCCc1ccccc1	none
Cc1nc(-c2cccc3ccccc23)ccc1C(=O)O	FBA Mtb inh 41 | Mtb FBA inh conf 75 | GDH-TPI counter-2 67
CC(C)c1ccc(S(=O)(=O)N2CCN(CC(O)CN3CCOCC3)CC2)cc1 (configuration not stated)	FBA Mtb inh 50.9 (no result: RecA splice inh) | Mtb FBA inh conf 81.8 | GDH-TPI counter-2 69.5
CNC(=S)N/N=C/c1ccc(OCC(=O)Nc2c(C)cc(C)cc2C)c(OC)c1	none
Cc1ccc(-c2nnc3c(C(F)(F)F)nc4ccccc4n23)cc1	FBA Mtb inh 60 | Mtb FBA inh conf active | GDH-TPI counter-2 active
COc1ccc2sc(-c3ccc(N(C)C)cc3)c(C#Cc3cncn3C)c2c1	FBA Mtb inh 107.7 (no result: RecA splice inh) | Mtb FBA inh conf 126.7 | GDH-TPI counter-2 102.1
CCSc1n[nH]c2nc3c(c(=O)n12)C1(CCCC1)Cc1ccccc1-3	FBA Mtb inh 28 | Mtb FBA inh conf inactive | GDH-TPI counter-2 inactive
CC1C(c2ccccc2)=Nn2c(=O)n(-c3ccccc3)c(=O)n21 (configuration not stated)	FBA Mtb inh 103 (no result: Mtb UGM inh, Mtb bLac sens, Rv3671c inh, RecA splice inh) | Mtb FBA inh conf active | GDH-TPI counter-2 active
c1ccc(-c2noc(-c3cccc4ccccc34)n2)nc1	FBA Mtb inh 46 | Mtb FBA inh conf active | GDH-TPI counter-2 active
O=[N+]([O-])c1ccc(Cl)c(NC2=NCCCCC2)c1	none
CCC(C)(C)NC(=O)CCCSc1nc2ccccc2[nH]1	none
Cc1nn(-c2cccc(Cl)c2)c2nc(-c3ccncc3)cc(C(=O)N3CCOCC3)c12	none (no result: RecA splice inh)
CCn1cnc2c(oc3ccccc32)c1=O	FBA Mtb inh 44 | Mtb FBA inh conf 177 | GDH-TPI counter-2 127
O=C(N/N=C/c1ccc(-c2ccccc2)o1)c1ccccc1O	none
CC(Oc1ccc2c3c(c(=O)oc2c1)CCCC3)C(=O)NCc1cccnc1 (configuration not stated)	FBA Mtb inh 71.1 | Mtb FBA inh conf active | GDH-TPI counter-2 155.5
O=C1CN(S(=O)(=O)c2cccc(Cl)c2Cl)c2ccccc2N1	none
CC1(C)OC(=CC=Nc2ccc(Cl)cc2)OC1(C)C	FBA Mtb inh 49 | Mtb FBA inh conf active | GDH-TPI counter-2 active
O=C(O)c1ccc(C2Nc3ccccc3C(=O)N2Cc2ccccc2)cc1 (configuration not stated)	FBA Mtb inh 76.5 (no result: RecA splice inh) | Mtb FBA inh conf inactive | GDH-TPI counter-2 inactive
O=C(O)CCCc1ccc2ccc3cccc4ccc1c2c34	GDH-TPI counter-1 35.3, FBA Mtb inh 55.9 | Mtb FBA inh conf active | GDH-TPI counter-2 active
O=C(N/N=C/c1ccc([N+](=O)[O-])o1)c1ccc(NS(=O)(=O)c2cccs2)cc1	none
CC(=O)c1cccc(NCC(=O)Nc2cc(S(=O)(=O)N3CCCCC3)ccc2C)c1	none (no result: RecA splice inh)
CCOC(=O)c1cc2c(s1)-c1c(C)cccc1OC2	FBA Mtb inh 82 | Mtb FBA inh conf inactive | GDH-TPI counter-2 17
O=S(=O)(c1cccc(-c2cn3cc(Cl)ccc3n2)c1)N1CCOCC1	none
CSCC[C@H](NC(=O)COc1ccc(Cl)cc1)C(=O)N1CCC2(CC1)NCCc1[nH]cnc12	FBA Mtb inh 59.1 | Mtb FBA inh conf 119.6 | GDH-TPI counter-2 111.4
